In ChEMBL document CHEMBL1157539, “Thousands of chemical starting points for antimalarial lead identification” (Nature, 2010):

Experiments:
Format in all cases: functional
Plasmodium falciparum [1] = test: GSK_TCMDC: Inhibition of Plasmodium falciparum 3D7 in whole red blood cells, using parasite LDH activity as an index of growth. Test compounds present at 2uM
Plasmodium falciparum [2] = test: GSK_TCMDC: Inhibition of Plasmodium falciparum Dd2 in whole red blood cells, using parasite LDH activity as an index of growth. Test compounds present at 2uM
HepG2 = test: GSK_TCMDC: Percent inhibition of human HepG2 cell line. Test compounds present at 10uM.

With `CC(C)C(NC(=O)c1c(F)cccc1F)C(=O)Nc1ccc(Cc2nc3ccccc3s2)cc1` (configuration not stated) the Inhibition (Plasmodium falciparum [1]) was 86%, the Inhibition (Plasmodium falciparum [2]) was 55% and the Inhibition (HepG2) was 0%.
With `Br.CC[C@H]1CN2CCc3cc(OC)c(OC)cc3[C@@H]2C[C@@H]1CC1=NCCc2c1[nH]c1ccc(OCc3ccccc3)cc21` the Inhibition (Plasmodium falciparum [1]) was 100%, the Inhibition (Plasmodium falciparum [2]) was 89% and the Inhibition (HepG2) was 57%.
For `CCN(CC(C)O)C(=O)c1ccc(-c2cccc(-c3nc4cccc(C)c4[nH]3)c2)cc1` (configuration not stated), the Inhibition (Plasmodium falciparum [1]) was 100%, the Inhibition (Plasmodium falciparum [2]) was 32% and the Inhibition (HepG2) was 28%.
`CC(Cc1ccc(NS(=O)(=O)c2ccc(CC(C)NCCc3cccc(Cl)c3)cc2)cc1)NCCc1cccc(Cl)c1` (configuration not stated) showed an Inhibition (Plasmodium falciparum [1]) of 100%, an Inhibition (Plasmodium falciparum [2]) of 38% and an Inhibition (HepG2) of 12%.
In the case of `Cc1noc(C)c1-c1cccc(CNCc2ccc(-c3ccc(-c4nc5cc(C(F)(F)F)ccc5[nH]4)s3)cc2)c1.O=C(O)C(F)(F)F`, the Inhibition (Plasmodium falciparum [1]) is reported as 100%, the Inhibition (Plasmodium falciparum [2]) is reported as 99% and the Inhibition (HepG2) is reported as 54%.
`O=C(CC1SC(N2N=C(c3cccs3)CC2c2ccccc2)=NC1=O)Nc1ccc(Cl)cc1` (configuration not stated) showed an Inhibition (Plasmodium falciparum [1]) of 83%, an Inhibition (Plasmodium falciparum [2]) of 88% and an Inhibition (HepG2) of 18%.
For `CCN(C1CCCCC1)S(=O)(=O)c1ccc(OC)c(N2CCN(C(=O)C(Cl)(Cl)Cl)CC2)c1`, the Inhibition (Plasmodium falciparum [1]) was 100%, the Inhibition (Plasmodium falciparum [2]) was 85% and the Inhibition (HepG2) was 0%.
`CCCc1cn2c3c(cc(C(=O)N[C@@H](Cc4ccccc4)[C@H](O)CNC4CCOCC4)cc13)N(CC)S(=O)(=O)CC2.O=CO` gave an Inhibition (Plasmodium falciparum [1]) of 97%, an Inhibition (Plasmodium falciparum [2]) of 98% and an Inhibition (HepG2) of 2%.
`CNC(=N)c1ccc(NC(=O)Nc2ccc(C(=N)NC)cc2)cc1.Cl` was tested, and the Inhibition (Plasmodium falciparum [1]) was 84%, the Inhibition (Plasmodium falciparum [2]) was 71% and the Inhibition (HepG2) was 0%.
